Data as given in PubChem BioAssay (Tox21).
Records with an inconclusive call do not appear. Entries that show only a call come without a potency. Activity calls are given as the source filed them. Calls come from the whole dose curve; as a rule, active = well fitted cell-killing curve with a large enough effect in the repeat runs; inconclusive = weak or mixed curves, or effect the other way; inactive = flat fitted curve, though single readings scatter.

Tests used:
[1] = cAMP Responsive Elements (CRE) small molecule antagonists, cell-based qHTS assay: qHTS cell viability counter screen (AID 2060913); settings: CRE-bla HEK293T viability, CellTiter-Glo luminescence, 5 h; series mostly up to 92.4 µM; note: nearly all actives have a fitted effect of over 40% in size
Outline: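 CRE-bla HEK293T cells (2,000/well, 18 h) given compound plus NKH477 0.25 uM final for 3 h at 37C; viability counter-screen by CellTiter-Glo luminescence in same wells after 30 min.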

[2] = cAMP Responsive Elements (CRE) small molecule agonists, cell-based qHTS assay: qHTS cell viability counter screen (AID 2060914); settings: CRE-bla HEK293T viability, CellTiter-Glo luminescence, 5 h; series mostly up to 92.4 µM;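 note: viability read after 3 h of compound exposure; nearly all actives have a fitted effect of over 50% in size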
Outline: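 Cytotoxicity counter screen multiplexed with the CRE-bla reporter assay in HEK 293T cells: 3 h compound exposure at 37 °C, followed by CellTiter-Glo luminescence measured in the same wells.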

Compound	Potency [1]	Potency [2]
Cc1cc(C)cc(C)c1	inactive	inactive
CCN[C@H](C)Cc1cccc(C(F)(F)F)c1	inactive	inactive
CSC(C)(C)/C=N/O	inactive	inactive
CCOC(=S)S	inactive	inactive
CCCCOCCOP(=O)(OCCOCCCC)OCCOCCCC	inactive	inactive
N#Cc1c[nH]cc1-c1cccc2c1OC(F)(F)O2	inactive	inactive
Cc1cccc2sc3nncn3c12	inactive	inactive
CC(=O)OC1(c2ccccc2)CCN(CCc2ccccc2)CC1	inactive	inactive
CCOCN(C(=O)CCl)c1c(C)cccc1CC	inactive	inactive
C#C[C@]1(O)C=C[C@H]2[C@@H]3CCC4=CC(=O)CC[C@@H]4[C@H]3CC[C@@]21CC	inactive	inactive
Clc1ccccc1N1CCNCC1	inactive	inactive
O=S(=O)(c1ccc(Cl)cc1)c1cc(Cl)c(Cl)cc1Cl	inactive	inactive
COC[C@H](C)N(C(=O)CCl)c1c(C)csc1C	inactive	inactive
O=S(=O)(C(Cl)(Cl)Cl)C(Cl)(Cl)Cl	inactive	inactive
CCCN(CCC)CCc1c[nH]c2ccccc12	inactive	inactive
c1cc[n+]2c(c1)-c1cccc[n+]1CC2	inactive	inactive
CCCCC(CC)CO[N+](=O)[O-] (configuration not stated)	inactive	inactive
CCC(C)Br (configuration not stated)	inactive	inactive
BrCC(Br)c1ccccc1 (configuration not stated)	inactive	inactive
CN1CCC(O)(c2ccc(F)cc2)C(C(=O)c2ccc(F)cc2)C1 (configuration not stated)	inactive	inactive
CC(C)OC(=O)Cc1ccccc1	inactive	inactive
